From PubChem
NALP3 yeast inh = NALP3 inhibition in yeast. Yeast reconstituted NLRP3/ASC/caspase-1, beta-gal luminescence, 24 h. inhibition, % at 10 µM. 330,000 compounds, 0.39% hits. AID 2825;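 active = inhibition of 50% or more; inactive = inhibition below 50%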;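 also: plate controls were induced DMSO wells for no effect and uninduced yeast grown without galactose for full effect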
TIM10 inh = TIM10 yeast growth inhibition; inhibition, % at 10 µM; 330,000 compounds, 1.4% hits; S. cerevisiae TIM10 strain growth, BacTiter-Glo luminescence, 24 h;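 active = inhibition of 40% or more at the single tested concentration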;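 also: wild-type TIM10 isogenic control strain grown at permissive 25 °C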
tim10-1 inh = tim10-1 yeast growth inhibition; S. cerevisiae tim10-1 ts strain growth, BacTiter-Glo, 24 h; inhibition, % at 20 µM; 330,000 compounds, 2.2% hits; AID 463190;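 active = inhibition of at least 40%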;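 also: mutant grown at 25 °C; 0% = DMSO wells with yeast and 100% = wells holding no yeast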
PfHsp90 yeast 2 = inhibits growth of yeast expressing Plasmodium falciparum Hsp90 | S. cerevisiae expressing PfHsp90, BacTiter-Glo ATP, 48 h; yeast lacking PDR1 and PDR3 efflux regulators | inhibition, % at 9.4 µM | 310,000 compounds, 0.32% hits;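 active = every replicate shows inhibition above about 80%, whatever the replicate mean, limit read from the data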;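 also: 0% = DMSO neutral controls and 100% = 20 µM radicicol positive controls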
tim23-1 inh = inhibits growth of tim23-1 mutant yeast; 330,000 compounds, 1.3% hits; inhibition, % at 20 µM; S. cerevisiae tim23-1 growth, BacTiter-Glo luminescence, 24 h; AID 463212;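 active = growth inhibition of the mutant yeast at or above 50%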;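 also: temperature-sensitive mutant grown at 25 °C; plate controls were DMSO-treated mutant yeast for no effect and medium wells lacking yeast for full effect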
tim23-1 confirm = tim23-1 yeast growth inhibition, confirmed; inhibition, % at 20 µM; AID 463218; S. cerevisiae tim23-1 growth, BacTiter-Glo luminescence, 24 h; 4,400 compounds, 83% hits; shares compounds with tim23-1 inh;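 active = inhibition above about 39% in either of two replicate wells at 20 µM, limit read from the data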;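 also: temperature-sensitive tim23-1 mutant grown at 25 °C; 0% = DMSO wells with yeast and 100% = medium wells without yeast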
The depositor's hits bear a star; . = no result given. Shown are actives, neighbours in structure and some others; about 3.7% of the full set was active somewhere.

SMILES	NALP3 yeast inh	TIM10 inh	tim10-1 inh	PfHsp90 yeast 2	tim23-1 inh	tim23-1 confirm
O=C1[C@H]2CCC=C[C@H]2[C@H](c2ccccc2Br)N1Cc1ccccc1	.	17	31	-34	57*	32
CCOc1ccc(/C=C(\C#N)C(=O)Nc2cccnc2)cc1	14	-6	-7	21	1	.
O=C1Nc2cc(C(=O)NCC3CCCO3)ccc2S/C1=C/c1ccccc1F (stereo not drawn)	13	0	12	-2	16	.
CC(C)CC1CCCCC1OC(=O)C[N+]1(C)CCCCC1 (stereo not drawn)	19	-14	-34	8	-32	.
CS(=O)(=O)NCCn1ccc2ccccc21	-10	2	13	-3	-3	.
O=Cc1ccccc1OCCOc1ccccc1C=O	11	39	15	-19	85*	78*
Cc1ccc(C)c(NC(=O)c2cc([N+](=O)[O-])cc([N+](=O)[O-])c2)c1	13	18	29	-7	55*	51*
CCOC(=O)/C(C#N)=C/c1cn(CCOc2ccccc2)c2ccccc12	18	-9	13	4	6	.
O=[N+]([O-])c1cccc(-c2cnc3ccccc3n2)c1	-3	18	16	-12	-1	.
O=C(CN1C(=O)CSC1=O)c1ccccc1	4	20	12	28	6	.
CCCNC(=S)Nc1cccc(C(F)(F)F)c1	4	21	7	7	31	.
CC(C)(C)NS(=O)(=O)c1ccc(NC(=O)C2CCCCC2)cc1	-15	-14	9	-5	0	.
CCN1CCN(CCCNC(=O)c2ccc(/C=C3/Sc4ccccc4N(Cc4ccccc4F)C3=O)cc2)CC1	0	-5	27	5	34	.
C=CC[C@@H](CC(=O)OC(C)(C)C)C(=O)OC[C@H]1CCCN1C(=O)[C@@H](CC=C)CC(=O)NCCO	0	2	-2	10	8	.
COc1cc(C2CC(c3cccs3)=NN2C(=O)CCl)ccc1OC(F)F (stereo not drawn)	16	19	-21	-11	56*	44*
COc1ccccc1N(C)S(=O)(=O)c1ccc(C(=O)Nc2cccc(Br)c2)cc1	12	36	15	-2	36	.
CCN(CC)S(=O)(=O)c1cc(NC(=O)C(C)N2CCN(Cc3ccc4c(c3)OCO4)CC2)ccc1C (stereo not drawn)	18	-1	25	-18	21	.
CC(C)CN1Cc2ccccc2Oc2cc(Br)ccc2S1(=O)=O	.	-3	18	-11	51*	24
O=C(N/N=C\c1ccc(-c2ccccc2[N+](=O)[O-])o1)C1COc2cc3ccccc3cc2O1 (stereo not drawn)	13	36	17	6	58*	53*
COc1ccc(/C=C(\C#N)c2nc3ccccc3[nH]2)cc1O	31	-4	-29	-4	51*	43*
COc1ccc(O)c(C(=O)c2cnn(C(=O)c3cc(C)oc3C)c2)c1	-1	7	29	13	58*	55*
CCN(C(=O)COC(=O)c1ccc(Cl)c(S(=O)(=O)N2CCCCC2)c1)C1CCS(=O)(=O)C1 (stereo not drawn)	2	12	-5	-2	-5	.
Cc1ccc(S(=O)(=O)/C(C#N)=C/c2c(Oc3ccc(Cl)cc3)nc3c(C)cccn3c2=O)cc1	8	-12	2	.	50*	24
Cc1cnn(-c2nc(-c3ccccc3)cc(-c3ccccc3)n2)c1	7	36	39	-49	52*	56*
CCOc1ccc2nc(NCCNC(=O)c3cc(OC)c(OC)c(OC)c3)c(C#N)cc2c1	4	16	8	-1	10	.
SMILES	NALP3 yeast inh	TIM10 inh	tim10-1 inh	PfHsp90 yeast 2	tim23-1 inh	tim23-1 confirm
O=C1CC(c2cccc(Br)c2)c2cc3c(cc2N1)CCC3 (stereo not drawn)	16	8	38	-75	58*	52*
Cc1occc1C(=O)N/N=C/C(Br)=C\c1ccccc1	32	30	14	7	63*	67*
O=C1c2ccccc2C(=O)N1n1c(=O)[nH]c2ccccc2c1=O	10	-3	-1	.	8	.
Oc1ccc(N=Nc2ccc3c(c2)OCCO3)c2cccnc12	26	-11	23	-58	40	.
Cc1nc2c(-c3ccc(F)cc3)cnn2c(N)c1-c1ccc(F)cc1	17	31	20	-23	33	.
CCOC(=O)COc1cc(N)c(Cl)cc1Cl	7	16	5	-11	-5	.
COc1ccc(OC)c(Nc2nc(NCCC(C)C)nc(N)c2[N+](=O)[O-])c1	21	32	24	-14	27	.
C[C@H]1CN(S(=O)(=O)c2ccc3c(c2)OCCO3)CCN1S(=O)(=O)c1c(F)cccc1F	3	22	21	5	51*	31
COc1ccc(C(CNS(=O)(=O)c2cccc(F)c2)N2CCCC2)cc1 (stereo not drawn)	6	-6	-7	.	5	.
Cc1ccc(S(=O)(=O)NCC(=O)OCCOc2ccccc2F)cc1	10	3	25	-7	18	.
Nc1ccc(C(=O)N/N=C/c2cn(Cc3ccccc3)c3ccccc23)cc1	33	-2	-2	58	12	.
COc1ccc(/C=N/NC(=O)c2cc(-c3ccccc3)nc3ccccc23)cc1O	3	19	28	8	27	.
COc1ccc(C(C[N+](=O)[O-])c2c(-c3ccccc3)cc3ccccn23)cc1OC (stereo not drawn)	16	31	35	.	50*	62*
CCOc1ccc(NC(=O)c2ccccc2CO)cc1	-1	1	17	-12	58*	12
Cc1nnc(SCC(=O)N2CCCCC2)n1CC1CCCO1 (stereo not drawn)	4	-9	3	16	69*	14
CCOCCn1ccc2c(OCC(=O)Nc3ccc(OC)c(OC)c3)cccc2c1=O	1	4	12	.	54*	5
CCCN1C(=O)C(=O)c2cc(Cl)ccc21	-1	14	13	11	61*	40*
Oc1ccccc1-c1cc(-c2ccc3c(c2)OCCO3)n[nH]1	34	31	31	47	66*	-2
CC(=O)N1CCOc2ccc(S(=O)(=O)N3CCCCC3)cc21	8	1	3	-26	2	.
C=CCN1C(=O)/C(=C/C(=O)OC)S/C1=N\NC(=O)c1ccccc1	9	22	22	.	59*	38*
C#C[C@]1(O)CC[C@H]2[C@@H]3CCC4=Cc5oncc5C[C@]4(C)[C@H]3CC[C@@]21C	-26	7	40	-8	50*	50*
COc1nn(-c2ccccc2)c(=O)c(Cl)c1Cl	12	18	21	2	51*	38
COc1ccc(-n2c(=S)[nH]c3ccccc3c2=S)cc1	-9	26	6	-9	16	.
O=C(CN1CCN(CC(=O)Nc2ccccc2Cl)CC1)NCC1(N2CCCCC2)CCCCC1	11	-1	-13	-12	0	.
CC(C)c1nc(NCCO)c(C#N)c2c1CCCC2	15	30	37	-9	54*	39*
